High-throughput results from PubChem.
HCMV inh: qHTS Assay for inhibitors of the human cytomegalovirus (HCMV); HFF cells, HCMV-luciferase reporter, 72 h; hits give low values; activity change, negative = inhibition, % at 57.5 µM; 410,000 compounds, 4.5% hits; in the data active = activity change below about -60%; inconclusive = no clear call, values can overlap the other calls; inactive = above about -39%
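Two compound doses tested in HFFs infected with HCMV-luciferase, MOI 1 PFU/cell, 72 h at 37C. Lysate luminescence read with OneGlo; data normalized against buffer-only and 10uM Salinomycin inhibitor controls.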
Sm TGR block: qHTS Assay for the Inhibitors of Schistosoma Mansoni Peroxiredoxins. Schistosoma mansoni thioredoxin glutathione reductase (TGR), Q962Y6. 360,000 compounds, 3% hits. Potency, µM (series often up to 114 µM), inactives show at the highest dose activity change, negative = inhibition, most hits filed as inhibitors. purified TGR, DTNB reduction, TNB absorbance 405 nm. AID 485364, 2010; also: potency is read from the fitted curve at half-maximal effect; nearly all actives have a fitted effect of over 60% in size
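Kinetic colorimetric format: TGR-catalysed, NADPH-driven DTNB reduction monitored via TNB absorbance. Enzyme dispensed at 20 nM; compound exposure 15 min at room temperature before reaction start.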
TbPYK inhibitor: qHTS of Trypanosoma Brucei Inhibitors. TbPYK enzyme, Kinase-Glo Plus ATP luminescence, 45 min. Potency, µM (doses to about 76.8 µM), inactives show top-dose activity, negative = inhibition, actives largely listed as inhibitors. 410,000 compounds, 0.12% hits. AID 624173, 2012; also: potency is read from the fitted curve at half-maximal effect; nearly all actives have a fitted effect of over 50% in size
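TbPYK + substrate in 50 mM TEA pH 7.2, 100 mM KCl, 10 mM MgCl2, 0.05% BSA, 0.01% Tween-20; cpd pinned; ADP 130 uM final; 45 min RT; Kinase-Glo Plus 10 min; luminescence endpoint.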
RE007 growth inh: qHTS Assay for Inhibitors of the HIV-1 protein Vpr; S. pombe RE007 Vpr strain, BacTiter-Glo ATP luminescence, 24 h; 360,000 compounds, 0.21% hits; AID 651644, 2012; Potency, µM (top dose mostly 92.2 µM), for inactives: at the highest dose activity change, negative = less growth, usual class: inhibitors; active = well fitted falling curve with a large enough effect; inconclusive = small, poorly fitted or top-dose-only effect; inactive = no such curve, though single readings can be large or run the other way; also: potency is read from the fitted curve at half-maximal effect; nearly all actives have a fitted effect of over 50% in size
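Fission yeast strain RE007, carrying one chromosomally integrated HIV-1 vpr copy, was seeded at OD 0.01 in PMG+AL medium with 23 nL pinned compound. After 24 h at 30 °C and 99% humidity, viability was read by BacTiter-Glo luminescence.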
Giardia FBPA inh: qHTS Assay for Inhibitors of Fructose-1,6-bisphosphate Aldolase from Giardia Lamblia | 290,000 compounds, 0.71% hits | purified Giardia FBPA | Potency, µM (highest dose often 59.6 µM), inactives show at the highest dose activity, negative = inhibition, hits mostly inhibitors | A8B2U2; also: potency is read from the fitted curve at half-maximal effect; nearly all actives have a fitted effect of over 55% in size
Target sequence (A8B2U2 whole entry, looked up): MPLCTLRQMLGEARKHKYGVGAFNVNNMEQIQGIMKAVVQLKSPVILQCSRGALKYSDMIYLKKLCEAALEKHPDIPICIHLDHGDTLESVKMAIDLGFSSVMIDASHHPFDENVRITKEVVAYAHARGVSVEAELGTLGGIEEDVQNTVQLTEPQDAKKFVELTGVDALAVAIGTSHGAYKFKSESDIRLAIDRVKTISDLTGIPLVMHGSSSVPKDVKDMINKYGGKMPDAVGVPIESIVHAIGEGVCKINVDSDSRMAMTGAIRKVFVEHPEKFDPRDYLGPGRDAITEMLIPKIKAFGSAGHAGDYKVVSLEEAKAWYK
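40 nM FBPA preincubated 10 min at RT with compound (up to 57.5 uM final), then substrate plus GAPDH/TPI/NAD/arsenate coupling and diaphorase/resazurin added. Fluorescence read after 20 min at RT, 525/598 nm.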
FMDV antiviral: High Throughput Screening for Foot and Mouth Disease Virus Antivirals. FMDV antiviral cell-based qHTS. Potency, µM (top dose mostly 57.9 µM), for the others: at the highest dose activity change, negative = inhibition, usual class: inhibitors. 410,000 compounds, 1.2% hits. AID 1159524, 2015; calls by dose curve; tested in HEK293T cells; also: read-out not given here; potency is read from the fitted curve at half-maximal effect; nearly all actives have a fitted effect of over 45% in size
Numbers without * were called inactive; ? = inconclusive; / = no result shown; [ ] = dose if it differs, or a comment. Sampled rows, rich in hits. Any-hit rate of the full collection: about 7.7%. Unless noted, calls follow the shape of the dose curve; as a rule, active = well fitted curve in the direction sought with a large enough effect; inconclusive = small, poorly fitted or top-dose-only effect, or another doubt; inactive = no such curve, though single readings can be large; an effect the other way counts as inactive or inconclusive. % is scaled to controls: 0 for no effect and ±100 for the full control effect.

SMILES	HCMV inh	Sm TGR block	TbPYK inhibitor	RE007 growth inh	Giardia FBPA inh	FMDV antiviral
O=C(c1ccc(Cl)c(S(=O)(=O)N2CCCC2)c1)N1CCN(c2ccc(F)cc2)CC1	-87.4*	7.4%	-2.3%	16.8%	-12.0%	?
CC(=NNC(=S)Nc1ccc(C)cc1)c1ccccn1	-93.8*	/	-19.4%	?	/	0.3%
Cc1ccc2oc3c(c(=O)c2c1)C(c1cccc(O)c1)N(Cc1ccccc1Cl)C3=O (stereo unspecified)	-74.0*	-4.9%	1.1%	/	/	20.8%
COc1cccc(CN2CCOc3ccc(CN4C[C@@H](C)O[C@@H](C)C4)cc3C2)c1OC	/	/	/	/	/	-4.9%
COC(=O)[C@H]1CC(=O)N[C@@H]1c1ccc(OC(C)C)c(OC)c1	-3.5	/	/	/	/	/
CCN1CCc2c(sc(NC(=O)c3cc4ccccc4cc3OC)c2C(N)=O)C1	-113.4*	-1.6%	4.7%	-8.7%	/	-7.9%
COc1cccc(CNC(=O)c2c(O)nc3ccccn3c2=O)c1	4.1	0.6%	-5.1%	/	/	7.6%
Cc1ccccc1OCC(=O)N/N=C/C=C/c1ccccc1	-4.2	2.3%	3.2%	-14.9%	1.9%	-3.7%
Cc1ccc(Cl)cc1N1CCN(C(=O)c2ccc3nc[nH]c3c2)CC1	-61.2*	-2.3%	1.8%	20.9%	1.9%	-15.6%
COc1ccc(CCn2c(C)c(C(C)=O)c(C(C)=O)c2C)cc1OC	3.9	2.4%	-3.0%	13.4%	5.4%	-13.9%
COC(=O)C1=CN(CCCN2CCCC2=O)C=C(C(=O)OC)C1c1ccccc1C(F)(F)F	-65.0*	0.2%	0.9%	10.7%	2.5%	-20.3%
Cc1ccc(C(=O)C2=C(O)C(=O)N(Cc3ccco3)C2c2cccc(Br)c2)o1 (stereo unspecified)	-27.3	11.2µM*	-3.7%	-5.4%	-8.7%	27.7%
CC(C)[C@@H](CC(=O)N[C@@H]1CCNC[C@H]1C(=O)N[C@H](CC(=O)N[C@@H](CCC(=O)O)CC(=O)O)Cc1ccccc1)NC(=O)C[C@H](Cc1c[nH]c2ccccc12)NC(=O)[C@@H]1CNCC[C@H]1N	/	/	/	/	8.3%	/
CC1C(=O)N(Cc2ccc(F)cc2)c2ccccc2N1C(=O)c1c(F)cccc1F (stereo unspecified)	-72.9*	-5.5%	2.6%	-10.4%	-10.4%	22.4µM*
Cc1onc(-c2c(Cl)cccc2Cl)c1C(=O)NNc1ccccc1	-10.3	50.1µM*	-6.1%	220.1%	0.4%	-11.1%
O=C(C1CCN(S(=O)(=O)c2cccc3nonc23)CC1)N1CCN(c2ccc(F)cc2)CC1	-14.3	8.8%	2.1%	/	/	0.0%
CCOc1ccc(-c2c(C)nn3c(-c4ccccc4)c(C(=O)NCCOC)cnc23)cc1OCC	-10.2	-3.0%	-0.8%	/	/	-31.1%
COCCN(C(=O)CCCC(=O)Nc1ccccn1)C(C(=O)NC1CCCCC1)c1ccc(C)cc1 (stereo unspecified)	25.9	0.0%	0.2%	-7.1%	2.8%	19.4%
Cn1c(=O)n(-c2ccc(Br)cc2F)c(=O)c2sc3ccccc3c21	-6.2	3.9%	1.5%	/	/	-18.3%
CCN(CC)C(=O)c1cccc(-c2csc(C(O)c3ccc(F)c(OC)c3)n2)c1 (stereo unspecified)	-62.1*	/	-1.3%	-15.8%	/	?
O=C(c1cnccn1)N1CCC2(CC1)CCN(C(c1ccccc1)c1ccccc1)CC2	/	/	-4.8%	/	1.3%	-13.3%
COc1cccc(-c2nc(CS(=O)(=O)CC(=O)N3CCCCC3)c(C)o2)c1	?	?	-12.7%	9.4%	12.3%	-18.6%
CC(C)(C)c1ccc(C(=O)NCc2nnc(SCC(=O)N3CCCC3)o2)cc1	8.0	/	-4.0%	5.6%	/	-20.8%
Cc1cc(C(=O)CCl)c(C)n1CCc1ccc(Cl)cc1	-98.3*	7.94µM*	-5.5%	0.1%	-12.6%	22.4µM*
O=S(=O)(c1ccccc1F)N1CCN(CCc2ccccc2)CC1	-72.3*	18.7%	5.5%	0.0%	14.1%	?
SMILES	HCMV inh	Sm TGR block	TbPYK inhibitor	RE007 growth inh	Giardia FBPA inh	FMDV antiviral
Cc1cc(=O)[nH]c2nnc(SCc3cccc(F)c3)n12	?	10.1%	-8.4%	/	/	25.8%
Cc1ccc(-c2c(CN3CCN(c4cc(Cl)ccc4C)CC3)csc2C)cc1	-8.9	-3.6%	0.3%	/	/	-15.6%
CN(C)c1ccc(CN(C(=O)C2COc3ccccc3O2)C2CCS(=O)(=O)C2)cc1 (stereo unspecified)	-20.7	20µM*	5.0%	9.3%	-10.9%	9.7%
COc1cc2c(cc1OC)C(Cc1ccc(O)cc1)NCC2 (stereo unspecified)	-78.5*	-5.5%	-11.3%	2.5%	-2.9%	-22.5%
Cc1cc(C)cc(NC(=O)C2CCN(S(=O)(=O)c3cn(C)cn3)CC2)c1	-17.3	1.4%	-4.4%	/	/	-8.9%
O=C(CCCN1C(=O)c2ccccc2C1=O)NCc1ccco1	-4.2	-15.5%	-1.6%	2.8%	7.4%	-10.8%
CCCN(CCC)CCNC(=O)c1cc2c(=O)oc3ccc(C)cc3c2s1	4.7	-6.1%	0.3%	/	/	-14.2%
CC1(C)Cc2c(C#N)c(N3CCN(C(=O)c4ccccc4Cl)CC3)nc(-c3ccco3)c2CS1	-4.0	3.55µM*	-23.7%	6.7%	-22.0%	?
CCOC(=O)c1cnc2c(C)c(C)ccc2c1NCCN1CCOCC1	-12.1	5.9%	-11.8%	-6.8%	10.5%	-11.2%
S=C(NCCc1ccccc1)N/N=C/C1CCCCC1	/	-0.7%	/	/	-2.0%	/
COc1ccc(N2CCN(c3nc4ccc(C)cc4n4nnnc34)CC2)cc1	?	8.1%	0.7%	/	/	-1.6%
N#Cc1c([N+](=O)[O-])cc([N+](=O)[O-])cc1S(=O)(=O)Cc1ccccc1	-99.0*	0.355µM*	-15.1%	?	/	28.2µM*
CCc1ccc(CNC(=O)c2cnc3sc(N4CCCCCC4)nn3c2=O)cc1	-0.3	-2.3%	-7.0%	/	/	-14.9%
CSc1nc(C2CC2)cc(-c2cccs2)c1C#N	-102.0*	0.4%	-7.8%	-6.1%	4.6%	/
Cc1cccc(N2CCN(S(=O)(=O)c3nnc(NC(=O)c4ccc(Cl)cc4)s3)CC2)c1	8.9	13.1%	1.5%	/	/	-21.0%
c1nnnn1C12CC3CC(CC(C3)C1)C2	-63.7*	-3.0%	1.2%	-0.3%	7.2%	-20.3%
